# ClpP mod: qHTS Assay for Activators of ClpP. ATP-dependent Clp protease proteolytic subunit (Bacillus subtilis (strain 168)), P80244. purified B. subtilis ClpP, FRET peptide cleavage, 20 min. Potency, µM (doses to about 57.5 µM), for the others: at the top dose activity change, negative = active. actives 1.9% (n = 340,000). AID 651965, 2013; active = well fitted falling curve with a large enough effect; inconclusive = small, poorly fitted or top-dose-only effect; inactive = no such curve, though single readings can be large or run the other way; note: the source files actives as falling curves though it sought activators and does not explain the sign; nearly all actives have a fitted effect of over 65% in size
#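 ClpP 10 microg/mL final, pH 8 Tris/KCl buffer with BSA, glycerol, Tween-20; compound pinned in; FRET-FV substrate; RT 20 min; Ex320/Em430; ΔFRET vs ADEP 5.8 microM, DMSO, no enzyme.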
# GLP1R cytotox: qHTS of GLP-1 Receptor Inverse Agonists: Cytotox Screen | HEK293 cAMP-luciferase reporter cells, luminescence, 24 h | Potency, µM (highest dose often 38.3 µM), without a hit: at the highest dose activity change, negative = inhibition, actives largely listed as inhibitors | actives 0.13% (n = 410,000) | AID 624418, 2012;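 note: loss of luciferase light is scored as toxicity; % is set by controls: 0 for no effect and ±100 for the full control effect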
#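 MLSMR compounds, 24 hr on cells at 37 deg C/5% CO2; luminescence after luciferase reagent (12 min RT). Inhibition counted as the undesired cytotoxic outcome.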
# GLP-1R inv ag: qHTS of GLP-1 Receptor Inverse Agonists (Inhibition Mode); Glucagon-like peptide 1 receptor (Homo sapiens), P43220; HEK293 GLP-1R CRE-luciferase, luminescence, 24 h; GLP-1R form is constitutively active; Potency, µM (series often up to 38.3 µM), inactives show at the highest dose activity change, negative = inhibition, most hits filed as inhibitors; actives 1.6% (n = 410,000); note: % is set by controls: 0 for no effect and ±100 for the full control effect; nearly all actives have a fitted effect of over 55% in size
#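 GLP-1R inverse agonism mode: basal reporter luminescence in engineered HEK293 cells measured after one day of compound exposure at 37 deg C, with a 12 min room-temperature detection step.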
# GLP1R ag: qHTS of GLP-1 Receptor Agonists; Glucagon-like peptide 1 receptor (Homo sapiens), P43220; HEK293 GLP-1R CRE-luciferase, luminescence, 4-6 h; cells express a hypersensitive GLP-1R form; Potency, µM (titrated, usually from 45.6 µM), without a hit: top-dose activation, actives largely listed as activators; actives 0.007% (n = 380,000); AID 624172, 2012; note: % of control where 0% means no effect
# * = called active by the depositor; ? = inconclusive; nt = not tested or not shown; [ ] = another dose, or the depositor's remark. Compounds with a hit are over-represented: about 3.2% of the library has one in this group of screens. Unless noted, calls come from the whole dose curve; as a rule, active = well fitted curve in the direction sought with a large enough effect; inconclusive = small, poorly fitted or top-dose-only effect, or another doubt; inactive = no such curve, though single readings can be large; an effect the other way counts as inactive or inconclusive. Potency is the fitted concentration of half-maximal effect.
SMILES,ClpP mod,GLP1R cytotox,GLP-1R inv ag,GLP1R ag
CCCCCCN1C[C@@H](n2cc(-c3ccc(F)cc3)nn2)[C@H](O)C[C@@H]1c1ccc(OC)cc1,-7%,?,3.2µM*,-2%
O=C(O)c1nc(-c2ccccc2)n(-c2ccccc2)n1,0%,-5%,7%,-8%
CC(C)C(=O)NC(c1ccco1)c1c(O)ccc2ccccc12 (centres undefined),22µM*,-11%,?,1%
OC(COCC1COc2ccccc2O1)CN1CCc2ccccc2C1 (centres undefined),2%,-15%,10µM*,-4%
CCSCCOC(=O)C1=C(C)NC2=C(C(=O)CCC2)C1c1coc2ccccc2c1=O (centres undefined),4%,-19%,1%,3%
CCCCC(=O)OC1=C(C(=O)c2ccccc2)N(CC)S(=O)(=O)c2ccccc21,0%,-25%,?,nt
O=c1c2cnn(-c3ccc(F)cc3)c2ncn1Cc1ccccc1Cl,-1%,0%,1%,nt
O=C(C[n+]1ccc(-c2nnc3n2CCC3)cc1)c1ccc(Cl)cc1,32µM*,0%,1%,2%
CC(C)(C)c1ccc(OCC(=O)O/N=C(\N)c2ccncc2)cc1,16µM*,-3%,?,28%
COc1ccc(N2CCN(C(=O)c3c(C)oc4ncnc(N5CCCCC5)c34)CC2)cc1,-2%,-25%,11µM*,nt
COc1cc(-c2nc(-c3ccccc3)c(-c3cccs3)[nH]2)cc(OC)c1OC,32µM*,-4%,?,-4%
Cc1ccc(C(=O)Nc2ccc3c(c2)C(=O)N(CC2CCCO2)C3=O)cc1 (centres undefined),0%,-20%,3%,0%
CCN(CC)C(=O)Cn1c(=O)n(CCCCCC(=O)NCc2ccc(C)cc2)c(=O)c2sccc21,1%,1%,-15%,nt
CC1c2cccn2CCN1S(=O)(=O)c1ccccc1 (centres undefined),-2%,1%,6%,3%
CCC(=O)c1ccc(OCC(O)CN(CCc2ccccc2)Cc2ccccc2)cc1 (centres undefined),0%,-21%,8.9µM*,5%
CCc1c(C)nc2cc(-c3ccc(OC)cc3)[nH]n2c1=O,32µM*,-25%,-10%,5%
O=C(CN1CCN(c2ccccc2Cl)CC1)NC1CCCc2ccccc21 (centres undefined),-1%,1%,10µM*,3%
CCOc1ccc(CNc2ccc3c(c2)ncn3C)cc1,32µM*,6%,19%,2%
O=S(=O)(c1ccccc1)n1nc(-c2ccco2)nc1NCc1ccccc1,0%,7%,7%,nt
Cc1ccccc1C1NC(c2ccccc2C)C([N+](=O)[O-])C(C)(C)C1[N+](=O)[O-] (centres undefined),nt,0%,?,7%
Cc1cc(C)nc(NS(=O)(=O)c2ccc(NC(=O)COc3ccc(C(C)(C)C)cc3)cc2)n1,-4%,-1%,-6%,nt
COc1cc2c3nnc(-c4ccc(F)cc4)c-3cn(Cc3ccc(C)cc3)c2cc1OC,20µM*,-4%,-6%,3%
COc1ccc(-c2cc(C#N)nc(N3CCN(C)CC3)n2)cc1,nt,-4%,?,7%
CCOc1ccc(Nc2oc(-c3ccc(COc4ccccc4C)o3)nc2C#N)cc1,35%,-18%,-2%,nt
COc1ccc(-n2c3c(cc(C(=O)NNc4ccccc4)c2=O)C(=O)CC(C)(C)C3)cc1,nt,-11%,1µM*,12%
SMILES,ClpP mod,GLP1R cytotox,GLP-1R inv ag,GLP1R ag
O=c1cc(-c2ccccc2)oc2ccc(O)cc12,-1%,-6%,85%,17%
O=C(CSc1nc2ccccc2nc1Cc1ccccc1)NCc1ccccc1Cl,-2%,15%,12%,nt
S=C(NCc1ccco1)Nc1cc(Cl)c(Cl)cc1Cl,-2%,-29%,?,-17%
CN(C)c1ccc(C(CNS(=O)(=O)c2ccccc2)N2CCc3ccccc32)cc1 (centres undefined),1%,1%,8%,nt
Cc1cc(N2CCOCC2)nc2ccc(NC(=O)C3CCC(C)CC3)cc12 (centres undefined),14µM*,-1%,?,1%
Cc1ccc(S[C@@H](CCN2CC[C@H](C)CCC2=O)c2ccccc2)cc1,1%,-10%,?,13%
CCOc1ccccc1NC(=O)N1CCc2cc(S(=O)(=O)N3CCC(C)CC3)ccc21,-1%,2%,-2%,nt
c1ccc2oc(-c3ccc4nc[nH]c4c3)nc2c1,25µM*,-5%,58%,1%
CCN(CC)c1ccc(/C=N/OC(C)C(=O)Nc2ccc(C)cc2)cc1 (centres undefined),28µM*,22%,?,4%
CCOc1ccc(NC(=O)N(Cc2c[nH]c3ccccc23)C2CCCCC2)cc1,10%,-2%,-14%,-1%
Cc1ccc(S(=O)(=O)N(CC(O)CN2C(=O)NC(C)(C)C2=O)c2cccc(C)c2)cc1 (centres undefined),nt,5%,-8%,20%
CCOc1cccc(C2Nc3ccccc3-c3cc(C)nn32)c1O (centres undefined),3%,1%,-27%,nt
COc1cc2c(C#N)c(N3CCc4ccccc4C3)nc(N)c2c(N)n1,28µM*,2%,36%,2%
C=CCn1c(SCc2ccc(C(=O)Nc3nccs3)cc2)nnc1-c1ccc(C)c(Cl)c1,-27%,?,4.5µM*,-6%
Cn1c(=O)c2c(nc(SCC(=O)Nc3ccc(F)c(F)c3)n2Cc2ccccc2F)n(C)c1=O,-2%,-3%,-1%,nt
CCN(CC)S(=O)(=O)c1cc(NC(=O)C2CC(=O)N(Cc3ccccc3)C2)ccc1Cl (centres undefined),0%,-9%,10µM*,14%
CCn1c2ccccc2c2cc(CNCc3ccc(OC)cc3OC)ccc21,-9%,?,7.9µM*,1%
COc1ccccc1NC(=O)c1sc2nc(C)c(C(=O)Nc3ccc(C)cc3C)c(-c3cccs3)c2c1N,-10%,108%,-6%,nt
C=CC[C@]12CC=CC(=O)[C@@]1(O)O[C@H](c1ccc(OC)c(OC)c1)[C@H]2C,2%,-25%,11µM*,0%
COc1cc(C=CC(=O)OCC=Cc2ccc3c(c2)OCO3)cc(OC)c1OC,28µM*,-10%,5%,4%
Cc1ccc(OCCSc2nc3ccc(NC(=O)c4cccs4)cc3s2)cc1,-5%,-4%,0%,nt
Cc1c(Cl)cccc1NC(=O)Cn1cc2c(n1)CCCC2,-4%,19%,-19%,nt
CCOc1ccc(/C=C(\C#N)c2nc(-c3cc4ccccc4oc3=O)cs2)c(OCC)c1,-2%,30%,9%,nt
Cc1cccc(Nc2nc(N)nc(CCl)n2)c1C,nt,-26%,5µM*,31%
Cc1ccc(Cl)c(Cn2cnc3c(cnn3C(C)(C)C)c2=O)c1F,nt,nt,nt,23%
O=C(CSc1ncnc2c1nnn2Cc1ccc(F)cc1)NCC1CCCO1 (centres undefined),-1%,?,13µM*,0%
Clc1cccc(-c2cc3nc4c(c(N5CCN(c6cnccn6)CC5)n3n2)CCCC4)c1,10µM*,12%,-21%,1%
COc1ccc(CCNC(=O)C(=O)NCC(c2cccs2)S(=O)(=O)c2ccc(F)cc2)cc1 (centres undefined),-1%,-14%,?,nt
CCC(C(=O)Nc1ccc(C)c(Cl)c1)n1c(=O)c(-c2ccccc2NC(C)=O)nc2ccccc21 (centres undefined),-12%,-23%,?,nt
CCOc1ccc(NC(=O)CN2CCCC2c2cccs2)cc1S(=O)(=O)N1CCCCC1 (centres undefined),0%,?,?,-1%

# Screening data: PubChem, National Center for Advancing Translational Sciences (NCATS)
